Bioassay records from PubChem BioAssay.
TDP1 cell noCPT = qHTS for Inhibitors of human tyrosyl-DNA phosphodiesterase 1 (TDP1): qHTS in cells in absence of CPT. Potency, µM (titrated, usually from 46.2 µM), for inactives: at the top dose activity change, negative = growth inhibition, most hits filed as inhibitors. DT40 Tdp1-/- hTDP1 cells, no CPT, ATP luminescence, 48 h. actives 15% (n = 420,000); also: potency is read from the fitted curve at half-maximal effect; nearly all actives have a fitted effect of over 55% in size
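Compound effects on proliferation are scored in DT40 Tdp1-/-;hTDP1 cells in the absence of CPT. ATP levels (CellTiter-Glo luminescence) are recorded after a ≥48 hr, 37 °C incubation.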
IL-1B inflam inh = qHTS for Inhibitors of Inflammasome Signaling: IL-1-beta AlphaLISA Primary Screen | actives 4.7% (n = 360,000) | activity change, % at 57.5 µM | THP-1 LPS/ATP IL-1B secretion, AlphaLISA, 16 h; active compounds read low; in the data active = activity change below about -50%; inconclusive = mostly about -30% to -49%
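THP-1 cells pretreated 1 hr with compounds (up to 57.5 uM final), then stimulated with LPS (250 ng/mL final) plus ATP (1.25 mM final); secreted IL-1B measured by AlphaLISA after 16 hr, decreased signal indicating inhibition.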
DT40 TDP1 CPT = qHTS for Inhibitors of human tyrosyl-DNA phosphodiesterase 1 (TDP1): qHTS in cells in presence of CPT. chicken DT40 Tdp1-/-;hTDP1 cells + 20 nM CPT, ATP luminescence, 48 h. Potency, µM (highest dose often 46.2 µM), for the others: at the top dose activity change, negative = growth inhibition, usual class: inhibitors. actives 12% (n = 420,000). AID 686979, 2013; also: potency is read from the fitted curve at half-maximal effect; nearly all actives have a fitted effect of over 55% in size
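Chicken DT40 Tdp1-/- cells stably complemented with human TDP1 were seeded at 400 cells/well in medium containing 20 nM camptothecin, exposed to pin-transferred compounds, and grown at 37 °C for at least 48 hr. Viability was read as ATP luminescence.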
HT1080 IDH1KD tx = qHTS for induction of synthetic lethality in tumor cells producing 2HG: qHTS for the HT-1080-IDH1KD cell line | HT-1080 IDH1 knockdown viability, ATP luminescence, 48 h | Potency, µM (doses to about 46.1 µM), inactives show at the highest dose activity, negative = toxicity, actives largely listed as cytotoxic | actives 2% (n = 360,000) | AID 686971, 2013;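 also: potency is read from the fitted curve at half-maximal effect; 0% = DMSO wells and -100% = cell-free medium wells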
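Luminescent ATP read-out (CellTiter-Glo, 10 min at room temperature) after 48 h compound exposure at 37 °C gave viability of IDH1-knockdown HT-1080 cells. Activity was normalised to DMSO and cell-free wells, then fitted as concentration-response curves.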
HT1080NT lethal = qHTS for induction of synthetic lethality in tumor cells producing 2HG: qHTS for the HT-1080-NT fibrosarcoma cell line; HT-1080-NT fibrosarcoma viability, CellTiter-Glo ATP luminescence, 48 h; Potency, µM (doses to about 46.1 µM), inactives show at the highest dose activity, negative = less viability, usual class: cytotoxic; actives 1.6% (n = 360,000); AID 686970, 2013;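 also: NT is the 2HG producing partner of a matched IDH1 knockdown line; potency is read from the fitted curve at half-maximal effect; 0% = DMSO-treated cells and -100% = media-only wells without cells; nearly all actives have a fitted effect of over 55% in size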
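HT-1080-NT; 750 cells/well; 5% FBS RPMI; 48 h compound, 37 degrees C; CellTiter-Glo luminescence; curve fitting and curve-class assignment.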
ALOX12 inh = Primary qHTS assay for inhibitors of human arachidonate 12S-lipoxygenase (ALOX12): Round 2. Polyunsaturated fatty acid lipoxygenase ALOX12 (Homo sapiens), P18054. purified 12hLO, xylenol orange hydroperoxide absorbance. Potency, µM (doses to about 108 µM), for inactives: top-dose activity change, negative = inhibition, usual class: inhibitors. actives 1.1% (n = 580,000). AID 1671190, 2021; also: potency is read from the fitted curve at half-maximal effect
Target sequence (P18054 whole entry, looked up): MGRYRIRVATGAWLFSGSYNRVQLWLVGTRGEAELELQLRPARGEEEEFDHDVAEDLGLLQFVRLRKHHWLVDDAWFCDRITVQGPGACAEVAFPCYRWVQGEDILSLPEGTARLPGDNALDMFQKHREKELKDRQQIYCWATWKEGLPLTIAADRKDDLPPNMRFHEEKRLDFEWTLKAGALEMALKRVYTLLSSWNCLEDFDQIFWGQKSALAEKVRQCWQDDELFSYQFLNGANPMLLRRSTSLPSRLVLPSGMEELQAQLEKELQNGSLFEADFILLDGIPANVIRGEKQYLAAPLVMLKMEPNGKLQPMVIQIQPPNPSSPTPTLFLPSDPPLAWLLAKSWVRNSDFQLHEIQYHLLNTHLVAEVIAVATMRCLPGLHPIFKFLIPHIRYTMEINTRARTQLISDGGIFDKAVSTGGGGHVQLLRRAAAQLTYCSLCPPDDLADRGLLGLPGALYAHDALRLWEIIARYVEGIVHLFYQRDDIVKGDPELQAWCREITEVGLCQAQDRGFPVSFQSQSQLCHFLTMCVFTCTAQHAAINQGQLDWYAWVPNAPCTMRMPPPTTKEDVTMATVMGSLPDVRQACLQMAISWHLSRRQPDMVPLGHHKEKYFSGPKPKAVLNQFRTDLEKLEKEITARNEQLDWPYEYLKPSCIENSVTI
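Purified human 12hLO at 150 nM in 25 mM Hepes, 0.01% Triton X-100, pH 7.0, preincubated 15 min at room temperature with compound. Reaction started with 40 uM arachidonic acid, 30 min at room temperature. Hydroperoxide measured by Fe-xylenol orange, 573/405 nm absorbance ratio.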
Active calls of the source: *; i = inactive; ? = inconclusive; · = no result given; [ ] = dose if it differs, or a comment. This excerpt belongs to a sample that is enriched for hits. Unless noted, calls follow the shape of the dose curve; as a rule, active = well fitted curve in the direction sought with a large enough effect; inconclusive = small, poorly fitted or top-dose-only effect, or another doubt; inactive = no such curve, though single readings can be large; an effect the other way counts as inactive or inconclusive. Unless noted, % is scaled to controls: 0 for no effect and ±100 for the full control effect.

SMILES	TDP1 cell noCPT	IL-1B inflam inh	DT40 TDP1 CPT	HT1080 IDH1KD tx	HT1080NT lethal	ALOX12 inh
COc1ccc(-c2cc(C(=O)Nc3cc(OC)cc(C(=O)Nc4cccc(C(F)(F)F)c4)c3)[nH]n2)cc1	2.59µM*	45.9	2.31µM*	?	?	2.1%
Cn1c(NC(=O)c2cccc(Cn3cc(Cl)cn3)c2)nc2ccccc21	?	-13.1	?	-23.5%	-7.0%	6.9%
COc1ccccc1NC(=O)Nc1nc(CC(=O)N2CCN(c3ccc(F)cc3)CC2)cs1	?	-9.0	?	-29.7%	-18.2%	-9.4%
Cc1ccc(/C=C2/CNC/C(=C/c3ccc(C)cc3)C2=O)cc1	13µM*	-106.3*	7.31µM*	23.1µM*	14.6µM*	-20.4%
Cc1cc2ccccc2cn1	-10.1%	·	-9.0%	·	·	·
CCc1ccc(/C=N/NC(=O)c2cc(C3CC3)nc3ccc(Br)cc23)s1	4.61µM*	24.0	2.59µM*	5.8µM*	6.51µM*	?
CCC(=O)N1CCC([C@H]2[C@@H](OC)C(=O)N2C(C)C)CC1	·	·	·	·	·	36.2%
CCCS(=O)(=O)N1CCC(c2noc(-c3ccccc3)n2)C1 (stereo not given)	·	·	·	·	·	6.0%
COc1ccc(C(=O)/C=C2/C(=O)Nc3ccccc32)c(OC)c1	2.59µM*	-100.9*	4.11µM*	23.1µM*	18.4µM*	?
COc1ccc(S(=O)(=O)N2CCCCC2)cc1NC(=O)c1ccc(CS(C)(=O)=O)cc1	18.4µM*	-21.8	-5.9%	-10.0%	-5.5%	125.2%
COc1ccc(C(CNC(=O)c2cccc(S(=O)(=O)N3CCCC3)c2)N2CCCC2)cc1 (stereo not given)	-26.6%	-8.4	-21.1%	0.4%	-6.9%	-7.5%
N#C/C(=C/c1ccc(-c2ccccc2)cc1)c1cccc([N+](=O)[O-])c1	·	·	·	·	·	8.7%
O=C(CN1C(=O)COc2ccc(S(=O)(=O)N3CCCC3)cc21)N1CCN(c2ccc(Cl)cc2)CC1	·	·	·	·	·	-8.0%
COc1cc2nc(C3CCC3)n(NC(=O)c3ccco3)c(=O)c2cc1OC	2.9%	-57.3*	0.6%	1.7%	8.4%	1.2%
CC(C)N1CCc2c(sc(NC(=O)c3nc4ccccc4s3)c2C(N)=O)C1	20.6µM*	-9.7	13µM*	-28.1%	?	-1.2%
Cc1c(C=O)c2ccccc2n1CCOc1ccccc1F	10.3µM*	13.3	23.1µM*	-29.0%	-8.4%	0.0%
CN(Cc1ccc(F)cc1)C(=O)c1cc(COc2ccc(-n3cncn3)cc2)on1	16.4µM*	-9.2	23.1µM*	-5.4%	-11.2%	3.9%
COC(=O)c1nn(-c2ccccc2)c(Cl)c1/C=N/OCc1ccc(Cl)cc1Cl	29.1µM*	-1.4	16.4µM*	-4.9%	9.0%	i
CCCCC(C(=O)N/N=C/c1ccccn1)C(=O)N/N=C/c1ccccn1	-11.2%	·	-4.6%	1.8%	-0.1%	-19.3%
Cc1ccc(C(=O)CC(=O)c2ccc(C)cc2)cc1	·	·	·	·	·	2.4%
Cn1c(NC(=O)c2cccs2)c(-c2cccs2)c(=O)c2ccccc21	-26.9%	11.7	23.1µM*	-5.7%	-9.9%	?
COc1ccc(Cn2cnc3cnc(Nc4ccc(NC(C)=O)cc4)cc32)cc1OC	·	·	·	·	·	3.1%
COc1ccccc1CC(=O)N1CCC(Cc2nc(-c3cnccn3)no2)CC1	·	·	·	·	·	18.4%
O=C1ON=C(c2ccccc2)/C1=C/c1cccnc1	-4.6%	-0.7	-15.3%	-2.9%	-9.7%	-3.4%
CCN1CSC(=S)N(Cc2ccccc2)C1	4.61µM*	-100.2*	2.59µM*	1.0%	-9.1%	13.8%
SMILES	TDP1 cell noCPT	IL-1B inflam inh	DT40 TDP1 CPT	HT1080 IDH1KD tx	HT1080NT lethal	ALOX12 inh
Cc1cc(/N=C/C=C2/N(C)c3ccccc3C2(C)C)n(CCC#N)n1	6.51µM*	?	8.2µM*	?	-25.8%	-57.3%
COc1cccc(CNC(=O)C2CCN(c3nnc(-n4c(C)ccc4C)s3)CC2)c1	14.6µM*	·	?	·	·	-24.5%
COc1cccc(C(=O)NCC(c2ccco2)N2CCc3ccccc3C2)c1 (stereo not given)	-8.3%	-15.2	-3.3%	0.2%	3.9%	?
CC1=C(C(=O)OC(C)C)C(c2ccc(F)cc2)NC(=O)N1c1ccc2c(c1)OCO2 (stereo not given)	·	·	·	·	·	-13.8%
CCNC(=S)N=Nc1c(O)[nH]c2ccc([N+](=O)[O-])cc12	4.11µM*	0.0	3.26µM*	5.8µM*	-27.0%	-6.3%
COc1ccc(C2c3ccc4ccccc4c3Oc3ncn(CCN4CCOCC4)c(=N)c32)cc1OC (stereo not given)	14.6µM*	-52.4*	18.4µM*	-27.5%	-14.3%	?
CC(=O)c1c(C)[nH]c(C(=O)OC(C)c2nnc(-c3ccc(C)cc3)o2)c1C (stereo not given)	·	·	·	·	·	-27.6%
CC1(COc2cccnc2)COc2ccc(C(=O)NCc3cccs3)cc2N1 (stereo not given)	·	·	·	·	·	-14.2%[176 µM]
Cc1n[nH]c2ccc([N+](=O)[O-])cc2c1=O	-29.9%	-19.1	-17.5%	6.5%	2.5%	-2.1%
COc1ccc(OC)c(NC(=O)C2CCN(c3cnc4nccnc4c3)CC2)c1	·	·	·	·	·	1.3%
CN(C)c1ccc(CN2CCOC[C@H]2c2nc(C(C)(C)C)co2)cc1	·	·	·	·	·	31.8%[176 µM]
